Assay results as given in PubChem BioAssay (NCI).
Compounds without any hit were thinned out: in the full panel of roughly 83,000, 20% have a hit.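 Step 1: grow cells in 96-well plates. Step 2: add test compound at a single concentration. Step 3: incubate 48 h. Step 4: record percent growth.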 Active and inactive are the calls of the source.

What follows are compounds tested on CCRF-CEM leukemia (assay: NCI-60 one-dose screen, 48 h (100 = growth as untreated, 0 = no growth, -100 = all killed)). Conditions: 10 µM unless noted.
Protocol: Growth inhibition of the CCRF-CEM human tumor cell line is measured as a screen for anti-cancer activity. Cells are grown in 96 well plates and exposed to the test compound for 48 hours. Compounds are tested at a single concentration, which is 10^-5 M for most compounds. The reported endpoint is percent growth (GI% or GIPRCNT), where numbers from 0 - 100% represent growth inhibition, and numbers from -100% - 0 represent cell death. For example, a value of 40 represents 60% growth inhibition. A value of 0 means no net growth occurred over the course of the experiment. A value of -40 indicates 40% of cells at the beginning of the experiment died by the end of the experiment. A value of -100 means all cells are dead at the end of the experiment.
NCI-60 Human Tumor Cell Lines Screen was performed using the standard one-dose NCI protocol, which is described in more detail at https://dtp.cancer.gov/discovery_development/nci-60/default.htm.
Compounds with GIPRCNT values below 10 were considered active. Activity score was based on GIPRCNT using the following formula: […]
Score is 0 for GIPRCNT values of 100 or above, 50 for GIPRCNT values of 0, and 100 for GIPRCNT values of -100.
CN1CCN(c2ccc(Nc3nc(NCCNC(=O)c4ccc(F)cc4)c4sccc4n3)cc2)CC1 was tested, and the growth was 38.2% (inactive). With COc1ccc2c(c1)c(-c1nnc(N)nc1-c1c[nH]c3ccc(F)cc13)cn2C the growth was 22.3% (inactive). For N#Cc1cnc2ccc(-c3cnc4n[nH]nc4c3)cc2c1N1CCc2cc(F)c(Cl)cc21, the growth was 10.6% (inactive). For Cc1ccc(C)c(NC2=C(Cl)C(=O)c3nc(C)ccc3C2=O)c1, the growth was 0.186% (active). With Cc1[nH]c(C(=O)Nc2ccc(C(=O)NCC3CCNCC3)cc2OC(C)C)c(Cl)c1Cl the growth was 32.6% (inactive). In the case of CCCCCC[n+]1ccc(SCC(=O)n2ccc3ccccc32)c2ccccc21, the growth is reported as 77.3% (inactive). For O=C(/C=C/Nc1ccc(S(=O)(=O)Nc2ncccn2)cc1)c1ccc(N=Cc2c(O)[nH]c3ccccc23)cc1, the growth was 104% (inactive). With N#Cc1c(-c2ccc(Br)cc2)cc(-c2c[nH]c3ccccc23)nc1N the growth was 34.1% (inactive). For Cc1ccc(S(=O)(=O)NCCCNc2nc(Nc3ccc(N4CCN(C)CC4)cc3)nc3ccsc23)cc1, the growth was 18.1% (inactive). With CC(Nc1ncnc2ccc(-c3cnc4cnccn34)cc12)c1ccccc1 (stereo not given) the growth was 61.1% (inactive). NC(=O)n1c(=O)n(-c2cccc(C(F)(F)F)c2)c(=O)c2cc(-c3ccc(F)cc3F)ccc21 was tested, and the growth was 9.98% (active). With O=S(=O)(NCCCNc1nccc(-c2[nH]c(-c3ccccc3)nc2-c2ccc(F)c(O)c2)n1)c1ccc(C(F)(F)F)cc1 the growth was 4.62% (active). For CC1CCN(CC(=O)Nn2c(COc3ccccc3)nc3ccccc3c2=O)CC1, the growth was 89.4% (inactive). CCc1nnc(NC(=O)c2cc(-c3ccc(Cl)cc3Cl)oc2C)s1 was tested, and the growth was 97.6% (inactive). For CCN1CCN(c2ccc(NC(=O)Nc3ccc4c(ccn4-c4ccnc(C(=O)NC)c4)c3)cc2C(F)(F)F)CC1, the growth was 7.75% (active). With Cc1ccc(NC(=O)/C=C/c2ccc(OCCCOc3ccc4c(C)cc(=O)oc4c3)cc2)cc1 the growth was 99.1% (inactive). For COc1ccc2[nH]cc(-c3nn4cc(-c5ccncc5)nc4s3)c2c1, the growth was 37.9% (inactive). In the case of CCCCCCOC(=O)c1cc(-c2ccc(F)cc2)nc2ccccc12, the growth is reported as 95.8% (inactive). In the case of COc1ccc2sc(NC(=O)CCCCCCNC(=O)C(O)(O)C(F)(F)F)nc2c1, the growth is reported as 24.6% (inactive). With C=C1CCc2nc(SCC(=O)O)ccc2N1 the growth was 96.9% (inactive). CCN(CC)c1ccc(/C=N/NC(=O)c2ccc(NS(C)(=O)=O)cc2)cc1 was tested, and the growth was 13% (inactive). COc1ccc(C2CC(c3cccc(OCCCCOc4cccc(C5=NN(C(C)=O)C(c6ccc(OC)cc6)C5)c4)c3)=NN2C(C)=O)cc1 (stereo not given) was tested, and the growth was 63.8% (inactive). In the case of C=C(C)[C@@H]1CC[C@]2(C(=O)N3CCN(C)CC3)CC[C@]3(C)[C@H](CC[C@@H]4[C@@]5(C)CC[C@H](OP(=O)(OCC)OCC)C(C)(C)[C@@H]5CC[C@]43C)[C@@H]12, the growth is reported as 35.4% (inactive). In the case of Brc1ccc(-c2cc(-c3ccc4c(c3)OCCO4)n[nH]2)s1, the growth is reported as 18.1% (inactive). With COc1ccc(/C=N/NC(=O)CSc2nc(-c3cnccn3)cc(-c3cccs3)c2C#N)cc1 the growth was 86.1% (inactive). CCOC(=O)c1cccnc1Nc1ccc(NC(=O)Nc2ccc(Cl)c(C(F)(F)F)c2)cc1 was tested, and the growth was 29.5% (inactive). For COc1cc2c3c(cc4c5c(ccc4c3c1OC)OCO5)N(CCN(C)C)C2=O, the growth was 1.57% (active). In the case of NS(=O)(=O)c1nnc(/N=C/c2c(O)[nH]c3ccccc23)s1, the growth is reported as 106% (inactive). Cc1ccc(OCc2occc2C(=O)N2CCOCC2)cc1 was tested, and the growth was 94.5% (inactive). For Fc1ccc2nc(-c3cnn4cccnc34)sc2c1, the growth was 102% (inactive). Cc1ccc(/C(N)=N/C(N)=N/c2nc3ccccc3s2)cc1 was tested, and the growth was 78.9% (inactive). Cn1c(SCC(=O)c2ccc(F)cc2)nc2ccccc2c1=O was tested, and the growth was 90.3% (inactive). For C/C(=N\NC(=O)/C=C/CC(=O)O)c1nnn(-c2ccc([N+](=O)[O-])cc2)c1C, the growth was 109% (inactive). In the case of Oc1[nH]c2ccc(Cl)cc2c1N=Nc1nc(N=Nc2c(O)[nH]c3ccc(Cl)cc23)nc(N2CCCCC2)n1, the growth is reported as 9.81% (active). Cc1ccc(N2CCN(C3=C(Cl)C(=O)c4ncccc4C3=O)CC2)cc1 was tested, and the growth was 5.41% (active). CN1CCN(Cc2ccc(NC(=O)c3cncc(C#Cc4cnc5ccc(NCCO)nn45)c3)cc2C(F)(F)F)CC1 was tested, and the growth was 9.38% (active). With CCNC(=O)Oc1ccc(/C(=C(/C)c2ccc(OC)cc2)c2ccc(OCCN3CCCCCC3)cc2)cc1 the growth was 36.8% (inactive). In the case of CNCCN(C)c1ccc(Nc2cc(NC3CC3)n3ncc(C#N)c3n2)cc1NC(C)=O, the growth is reported as 13.2% (inactive). COc1ccc(OC)c(CCn2cncc2-c2c[nH]c3ccc(Cl)cc23)c1 was tested, and the growth was 49.4% (inactive). In the case of C/C(CC1(O)C(=O)Nc2ccccc21)=N\O (stereo not given), the growth is reported as 99.7% (inactive).
